# Measured values published in PubChem BioAssay AID602 (SRMLSC, 2007).
# Screen size: about 85,000 compounds; about 35 (0.04%) were called active. This is one part of a sample in which actives are shown more often than they occur.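 How the source made its calls: active means viability drop by adding the cancer drug above about 55%, with treated viability meeting a 40% cutoff (limit read from the data); inactive means the rest, inconclusive results apart.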
# Experiment: reversal of MRP1-mediated doxorubicin resistance, primary screen, H69AR cells, doxorubicin co-treatment (AID 602);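 on differential viability (reversal): larger differential means the compound sensitizes cells more to doxorubicin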
# Details: CellTiter-Glo, 72 h, at 10 µM; for differential viability (reversal): stronger effect = higher value
# [1] = H69AR cells + 2 uM doxorubicin, measured here: viability with 2 uM doxorubicin, stronger effect = lower value
# [2] = H69AR cells, measured here: cytotoxicity without doxorubicin
SMILES,differential viability (reversal) (H69AR cells + 2 uM doxorubicin),viability [1] [%],viability [2] [%]
O=C(Nc1nnc(SCc2ccccc2)s1)c1ccco1,5.76% (inactive),90.2,96
CS(=O)(=O)N(CC(O)Cn1c2ccccc2c2ccccc21)c1cccc2ccccc12 (stereo unspecified),-10.3% (inactive),12,1.71
COC(=O)c1ccccc1NC(=O)CSc1nnnn1C,-8.64% (inactive),104,95.3
COc1ccc(CNC(=O)CCn2cccc2)cc1,-1.19% (inactive),100,98.9
O=C(c1ccc2c(c1)OCO2)N1CCN(C(=O)c2ccco2)CC1,18.9% (inactive),73,91.9
COc1cc(OC)nc(NC(=O)CCl)n1,4.9% (inactive),93.8,98.7
COc1ccc(-c2cc(C(F)(F)F)nc(NCc3cccnc3)n2)cc1,1.23% (inactive),91.7,92.9
